Test results published in PubChem BioAssay (Tox21).
Results filed as inconclusive are left out. The source made the active and inactive calls. Calls come from the whole dose curve.

Experiment: qHTS assay to identify small molecule agonists of the hypoxia (HIF-1) signaling pathway - cell viability counter screen (AID 1224844); note: nearly all actives have a fitted effect of over 50% in size
Details: HRE-bla ME-180 viability, CellTiter-Glo luminescence, 17 h; series mostly up to 76.8 µM
Description: National Center for Advancing Translational Sciences [NCATS]
NIH Chemical Genomics Center [NCGC]
U.S. Environmental Protection Agency [EPA]
National Institutes of Environmental Health Sciences [NIEHS]
National Toxicology Program [NTP]
U.S. Food and Drug Administration [FDA]
Hypoxia-inducible factor-1 (HIF-1) is the major hypoxia-regulated transcription factor that controls cellular responses to low oxygen concentration. HIF-1 is composed of two subunits: hypoxia responsive HIF-1-alpha and constitutively expressed HIF-1-beta, which is also known as aryl hydrocarbon receptor nuclear translocator. During hypoxic conditions, HIF-1-alpha heterodimerizes with HIF-1-beta and translocates into the nucleus where the HIF-1 complex binds to the hypoxia-response element (HRE) and activates expression of target genes such as VEGF (vascular endothelial growth factor). The HIF-1 pathway is essential to normal growth and development, and is involved in the pathophysiology of cancer, inflammation, and ischemia.
Using a beta-lactamase reporter-gene under control of the hypoxia response element, a cell-based assay [CellSensor(TM) HRE-bla ME-180 from Life Technologies, Carlsbad, CA] was used to measure hypoxia-induced signaling. Tox21 10K library compounds were measured for their ability to induce the reporter gene activity. The cytotoxicity of the Tox21 compound library against HRE-bla ME-180 cell line was tested in parallel by measuring cell viability using CellTiter-Glo assay (Promega, Madison, WI) in the same assay wells.
Tox21 Assay Protocol Summary:
HRE-bla ME-180 cells were dispensed at 2,000 cells per well in 6 uL of assay medium containing 0.5% dialyzed FBS into black wall/clear-bottom 1536-well plates using a Multidrop Combi (Thermo Scientific, Waltham, MA) dispenser. After the assay plates were incubated at 37C and 5% CO2 for 5 hrs, 23 nL of compounds dissolved in DMSO, positive controls or DMSO only was transferred to each well of the assay plate using a Pintool station (Kalypsys, San Diego, CA). The assay plates were incubated at 37C and 5% CO2 for 17 hrs. One uL of LiveBLAzerTM B/G FRET substrate (CCF4-AM) (Life Technologies) was added to each well using a Flying Reagent Dispenser (FRD, Aurora Discovery, San Diego, CA). After 2 hr incubation at room temperature, fluorescence intensity (405 nm excitation, 460 nm and 530 nm emissions) was measured using an Envision plate reader (PerkinElmer, Shelton, CT). For cytotoxicity, 4 ul/well of CellTiter-Glo reagent was added into the assay plates using an FRD. After 30 min incubation at room temperature, the luminescence intensity was measured using a ViewLux plate reader (PerkinElmer).
% is set by controls: 0 for no effect and ±100 for the full control effect.

SMILES | outcome | activity change, negative = cytotoxicity
Cc1ccc(C(=O)O)cc1[N+](=O)[O-] | inactive | –
CCOCCOCC | inactive | –
COP(=O)(O)OP(=O)(O)OC | inactive | –
CC1=NN(c2ccc(S(=O)(=O)O)cc2)C(=O)C1 | inactive | –
Cc1cccc(Cl)c1 | inactive | –
CC(=O)CC(=O)OC(C)(C)C | inactive | –
COc1ccc(CCO)cc1 | inactive | –
O=C(O)CNC(=O)CNC(=O)CNC(=O)CSC(=O)c1ccccc1 | inactive | –
OCC1CCC(CO)CC1 (stereo not given) | inactive | –
C=CCCCCCCCCC(=O)OCCCC | inactive | –
C=CCCCC | inactive | –
Cc1c(Cl)cccc1Cl | inactive | –
[O-][n+]1cccc(/C(Cl)=N/OC[C@@H](O)CN2CCCCC2)c1 | inactive | –
CCOC(=O)CC1(C)OCC(C)O1 (stereo not given) | inactive | –
O=Cc1ccccc1Cl | inactive | –
O=S(=O)(O)c1ccc2c(N=Nc3ccc(S(=O)(=O)O)c4ccccc34)c(O)c(S(=O)(=O)O)cc2c1 | – | -2.23% [at 6.97 µM] (inactive)
c1ccc2cnccc2c1 | inactive | –
COc1cc2c(cc1OC)C(=O)C(CC1CCN(Cc3ccccc3)CC1)C2 (stereo not given) | inactive | –
C=C(C)c1cccc(C(C)(C)N=C=O)c1 | inactive | –
O=NN(CCCl)C(=O)NC1CCCCC1 | inactive | –

SMILES | outcome | activity change, negative = cytotoxicity
OCCN1CCOCC1 | inactive | –
C/C=C(\C)C(C)=O | inactive | –
CC(C)C1OCCN1CCOC(=O)NCCCCCCNC(=O)OCCN1CCOC1C(C)C (stereo not given) | inactive | –
CCOc1ccccc1OCC1CNCCO1 (stereo not given) | inactive | –
O/N=C/C=N/O | inactive | –
N[C@@H](CSCCCO)C(=O)O | – | 0.058% [at 15.8 µM] (inactive)
CC(=O)C(C)O (stereo not given) | inactive | –
CC/C(C)=N\O[Si](C)(O/N=C(\C)CC)O/N=C(\C)CC | inactive | –
COC(=O)c1cccc(Cl)c1 | inactive | –
Nc1nnnn1-c1ccccc1 | inactive | –
CN(C)CCOC(=O)C(c1ccccc1)C1(O)CCCC1 (stereo not given) | inactive | –
C/C=C(\C)C(=O)OCCc1ccccc1 | inactive | –
C=CCN1C[C@H](C(=O)N(CCCN(C)C)C(=O)NCC)C[C@@H]2c3cccc4[nH]cc(c34)C[C@H]21 | inactive | –
CCCc1ccc(O)cc1 | inactive | –
CC(S)C(C)S (stereo not given) | inactive | –
NCc1ccc(S(N)(=O)=O)cc1 | inactive | –
Cc1ccc2c(c1)C(=O)c1ccccc1C2=O | inactive | –
CCN(CC)CCN | inactive | –
CC(=O)C1C(=O)C=C(C)OC1=O (stereo not given) | inactive | –
CN(C)C(C)(C)CO | inactive | –
